# Assay outcomes as filed in PubChem BioAssay.
# The list is not random: actives were taken first. Their share in the collection is about 8.7%.
# Pf growth 48h: P. falciparum growth inhibition at 48 hours (one generation); P. falciparum luciferase growth in erythrocytes, 48 h; Potency, µM (titrated, usually from 28.7 µM), for inactives: at the highest dose activity change, negative = inhibition, hits mostly inhibitors; actives 5.9% (n = 310,000); AID 504832
#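 Firefly luciferase activity from engineered P. falciparum reports growth; inhibitors lower the luminescent signal. Cultures contained 2% hematocrit erythrocytes at 0.1% final parasitemia.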
# Vaccinia mCherry: inhibitors of vaccinia virus infection (mCherry reporter signal) | actives 0.63% (n = 310,000) | Vaccinia virus mCherry reporter infection, fluorescence | Potency, µM (highest dose often 36.5 µM), inactives show at the highest dose activity change, negative = inhibition, hits mostly inhibitors; calls by dose curve; tested in A549 cells; note: nearly all actives have a fitted effect of over 35% in size
# Pf growth 96h: P. falciparum growth inhibition at 96 hours; P. falciparum luciferase reporter growth, 96 h; Potency, µM (doses to about 28.7 µM), without a hit: at the top dose activity change, negative = inhibition, actives largely listed as inhibitors; actives 6.9% (n = 320,000); AID 504834
#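 Two parasite generations (96 h, 37 C, 5% CO2) of compound exposure in infected erythrocytes (0.05% parasitemia, 2% hematocrit). Luciferase-reporter P. falciparum; decreased luminescence indicates inhibited growth, aimed at apicoplast-acting delayed death.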
# Vaccinia Venus: vaccinia inhibition (Venus reporter); Vaccinia virus Venus reporter expression, fluorescence; Potency, µM (highest dose often 36.5 µM), for the others: at the highest dose activity change, negative = inhibition, most hits filed as inhibitors; actives 0.46% (n = 330,000); calls by dose curve; tested in A549 cells; note: nearly all actives have a fitted effect of over 30% in size
# AMA1-RON2 inh: inhibitors of Plasmodium falciparum AMA1-RON2 interaction; AlphaScreen AMA1-biotinylated RON2 peptide binding; Potency, µM (series often up to 58.2 µM), for inactives: at the top dose activity change, negative = inhibition, most hits filed as inhibitors; actives 0.2% (n = 360,000); AID 720542;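 note: 0% = vehicle wells and -100% = peptide control; nearly all actives have a fitted effect of over 45% in size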
#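 AMA1 (3D7) with his tag at 25 nM final met compounds first, then biotinylated RON2 peptide at 25 nM; detection used donor plus acceptor beads, 10 µg/mL apiece, read by AlphaScreen after 30 min at room temperature.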
# * hit, by the source's call; i = inactive; u = inconclusive; x = no result given; [ ] = remark or other dose. Unless noted, calls come from the whole dose curve; as a rule, active = well fitted curve in the direction sought with a large enough effect; inconclusive = small, poorly fitted or top-dose-only effect, or another doubt; inactive = no such curve, though single readings can be large; an effect the other way counts as inactive or inconclusive. Unless noted, % is set by controls: 0 for no effect and ±100 for the full control effect; potency is the fitted concentration of half-maximal effect.
SMILES,Pf growth 48h,Vaccinia mCherry,Pf growth 96h,Vaccinia Venus,AMA1-RON2 inh
CCC(C)Oc1cccc(C(=O)Nc2ccccc2N2CCOCC2)c1 (stereo unspecified),10µM*,x,2%,x,-5%
O=C(NCC1CCCO1)c1cc2ccccc2[nH]1 (stereo unspecified),15%,x,u,-14%,8%
Cc1ccc(Cl)cc1N1CCN(C(=O)c2cccn2-c2nnc(N3CCCCC3)s2)CC1,x,-13%,x,-19%,x
CCCCc1ccc(N=N/C(C(=O)Nc2ccccc2OC)=C(/C)O)cc1,11%,-21%,0%,-12%,-7%
Cc1ccccc1N(CC(=O)NCCSc1ccccn1)S(=O)(=O)c1ccccc1,u,-20%,10µM*,-17%,-9%
Cc1ccccc1-c1noc(-c2cccnc2N(C)Cc2ccc(Cl)cc2)n1,x,-20%,x,-14%,x
CNc1oc(-c2ccc(C)cc2)nc1P(=O)(c1ccccc1)c1ccccc1,0.12µM*,-18%,15µM*,-26%,-11%
Cc1ccc(NC(=O)c2sc3nc(C)nc(N4CCN(c5ccccn5)CC4)c3c2C)c(C)c1,u,-3%,22%,-1%,-15%
COc1ccccc1N1CCN(c2nc3ccc(C(=O)c4ccccc4)cc3n3c(C)nnc23)CC1,x,-14%,x,-11%,x
C[C@H](NC(=O)CNC(=O)[C@@H](NC(=O)[C@H](Cc1ccccc1)NC(=O)CNC(=O)CNC(=O)[C@@H](N)Cc1ccccc1)[C@@H](C)O)C(=O)N[C@@H](CCCN=C(N)N)C(=O)N[C@@H](CCCCN)C(=O)N[C@@H](CO)C(=O)N[C@@H](C)C(=O)N[C@@H](CCCN=C(N)N)C(=O)N[C@H](CN)CCCCN,x,-13%[3.33 µM],x,-5%[3.33 µM],x
CC1=CC(=O)N(c2cccc(C(F)(F)F)c2)C1c1ccc(Cl)cc1 (stereo unspecified),8.3µM*,x,u,x,5%
COc1ccc(CCn2c(N)c(S(=O)(=O)c3cccs3)c3nc4ccccc4nc32)cc1OC,9.3µM*,i,u,-13%,7%
COc1ccc(C(=O)c2cn(Cc3ccc(C)cc3)c3cc4c(cc3c2=O)OCO4)cc1,x,-4%[7.34 µM],x,-5%[7.34 µM],x
O=C(O)/C=C/C(=O)c1c(-c2ccccc2)[nH]c2ccccc12,6.6µM*,x,4.1µM*,x,5%
COc1cc(-c2cc(C(=O)Nc3ccc(S(=O)(=O)NCc4ccco4)cc3)c3ccccc3n2)cc(OC)c1OC,10µM*,u,17µM*,-28%,3%
COc1cccc(NC(=O)CSC2=Nc3ccccc3C3=NC(CC(=O)NCCc4ccccc4)C(=O)N23)c1 (stereo unspecified),x,-3%,x,-1%,x
O=C(Nc1nc(-c2ccccc2)cs1)c1cccnc1,-30%,u,x,-26%,14%
CCOc1cc(CNCc2ccncc2)cc(Br)c1OCc1ccc(F)cc1,u,x,u,x,-19%
O=c1c2ccccc2cnn1CCOc1cccc(Br)c1,u,-16%,9.3µM*,-11%,-15%
Cc1ccc(N=C2NC(=O)/C(=C/c3cn(C)c4ccccc34)S2)cc1C,u,-12%,4.7µM*,175%,-19%
COC(=O)c1c(NC(=O)c2cccc(N3C(=O)CCC3=O)c2)sc2c1CCN(C(C)=O)C2,-16%,x,9.3µM*,x,-14%
COc1ccc(-c2cc(C(=O)N3CCOCC3)no2)cc1OC,88%,i,1.3µM*,-7%,u
CCN1CCN(Cc2ccc(NC(=O)c3ccc(C)c(NC(=O)c4nccnc4N)c3)cc2C(F)(F)F)CC1,5.2µM*,u,2.6µM*,u,48%
CC(C)=CCC/C(C)=C/CNC(=O)C[C@H]1C[C@H](C(=O)N2CCCCC2)[C@@]2(C)c3[nH]c4cc(-c5ccco5)ccc4c3CCN2C1=O,x,u,x,u,-26%
COc1ccc(-c2cc(C(=O)Nc3c(C)n(C)n(-c4ccccc4)c3=O)c3ccccc3n2)c(OC)c1,12µM*,u,15µM*,-29%,-10%
SMILES,Pf growth 48h,Vaccinia mCherry,Pf growth 96h,Vaccinia Venus,AMA1-RON2 inh
COc1cc2c(cc1OC)CN(C(=O)c1cc(C3CC3)nn1-c1ccccc1)CC2,u,x,5.9µM*,x,-8%
CCSc1nc2c(c(=O)n1-c1ccc(F)cc1)SCC2,u,-17%,2.9µM*,-14%,0%
Cc1nc(-c2ccc(Cl)cc2)sc1CCNC(=O)C(=O)Nc1ccccc1C#N,x,-1%,x,7%,x
O=C1CC(c2ccc(Cl)cc2)Sc2nc(-c3ccc(F)cc3)nn21 (stereo unspecified),x,i,x,0%,x
CC(C)Cc1nnc(NC(=O)CCC(=O)N2CCN(Cc3ccc(F)cc3)CC2)s1,11%,x,u,x,0%
COc1ccc(-c2nc(SCC(=O)NC3CCCC3)c(-c3ccccc3)[nH]2)cc1OC,x,-5%,x,1%,x
COC(=O)CCS(=O)(=O)c1nc(-c2ccccc2)cc(C(F)(F)F)n1,2%,x,x,x,-6%
CCN1CCN(CCC(=O)Nc2ccc(C)cc2)CC1,18%,x,u,x,8%
Cc1ccc(C)c(NC(=O)CCc2c(C)n(C)c3cc(-c4ccccc4C)nn3c2=O)c1,x,-18%,x,-18%,x
COc1cc(/C=C/c2ccc3cccc(O)c3n2)cc(OC)c1OC,u,8.9µM*,-9%,-22%,103%
Cc1cccc(N2CCN(C(=O)C3CCN(S(=O)(=O)Cc4ccccc4)CC3)CC2)c1C,x,-16%,x,-21%,x
Cc1cc(C)n2nc(CNS(=O)(=O)c3ccc(Cl)cc3)nc2n1,x,-4%,x,-9%,x
C[C@](N)(Cc1ccc(O)c(O)c1)C(=O)O,22%,-5%,u,-9%,11µM*
COc1ccc(/C=N/NC(=S)Nc2ccccc2)cc1COc1ccccc1F,-24%,x,u,x,x
CCCCC(CCC(=O)O)(C(=O)OCC)c1csc(Nc2ccc(C)cc2)n1 (stereo unspecified),-1%,-11%,4.7µM*,-6%,7%
N=c1c(C(=O)NCc2ccco2)cc2c(=O)n3ccccc3nc2n1Cc1ccccc1,u,x,x,-31%,-4%
CCN(C(=O)CN1C(=O)c2ccccc2Sc2ccc(C(=O)OC)cc21)c1cccc(C)c1,x,i,x,-16%,x
COc1cccc(N2CCN(C(=O)c3cccc(NC(=O)c4nsc5ccccc45)c3)CC2)c1,x,-17%,x,-23%,x
Cc1cccc(OCCCC(=O)Nc2nnc(C3CCCO3)s2)c1C (stereo unspecified),21%,-19%,-1%,-19%,15%
CCn1nc(C)c(/C=N/NC(=O)c2ccc3c(c2)c(C)c(C)n3Cc2ccccc2)c1C,x,-8%,12µM*,u,-9%
Cc1c2cnn(CC(=O)N3CCC4(CC3)OCCO4)c(=O)c2c(C)n1Cc1ccccc1F,3%,x,0.01µM*,-13%,1%
CCc1ccc(CNc2ccc(O)cc2)cc1,12µM*,-11%,56%,0%,8%
COc1ccc(-n2c(Cc3cccn3C)nnc2SCC(=O)Nc2ccccc2OC)cc1,13µM*,10%,u,7%,21%
Cc1ccc(Cl)cc1N1CCN(C(=O)c2cn(C)c3ccc(S(=O)(=O)N4CCCCC4)cc3c2=O)CC1,x,-6%,x,11%,x
COC(=O)c1sc(N)c(C(=O)OC)c1COC(=O)CCNS(=O)(=O)c1ccc(C)cc1,u,-8%,10µM*,-21%,4%
Cc1ccccc1NC(=O)C1CCN(C(=O)c2cnn(-c3ccccc3)c2-n2cccc2)CC1,x,i,x,-13%,x
